Measurements published in PubChem BioAssay (NCI).
Compounds without any hit were thinned out: in the full panel of roughly 79,000, 15% have a hit. Active and inactive are the calls of the source. Cut-off read from the data, not from the text of the source: active = growth inhibition above about 70%; inactive = the rest.

How the values were obtained:
[1] = NCI Yeast Anticancer Drug Screen. Data for the wt1 strain (AID 149);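 note: 0% = growth of vehicle-treated wt1 cultures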; details: S. cerevisiae wt1 strain (SPY 50644) growth inhibition, hits give high values
Outline: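 Yeast wt1 strain exposed to compounds; growth inhibition measured relative to vehicle-treated controls.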

[2] = NCI Yeast Anticancer Drug Screen. Data for the rad50EPP+ strain (AID 151);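 note: 0% = growth of vehicle-treated control cultures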; details: S. cerevisiae rad50 mutant strain, hits give high values
Outline: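 Compounds were applied to the rad50EPP+ yeast strain, which bears a defined DNA repair alteration, and growth inhibition was determined relative to vehicle-treated cultures.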

[3] = NCI Yeast Anticancer Drug Screen. Data for the mgt1 strain (AID 153); details: S. cerevisiae mgt1 mutant growth inhibition, hits give high values
Outline: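 Strain: mgt1 yeast, one of a set carrying defined DNA damage repair or cell cycle control alterations. Compound-treated growth compared with vehicle.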

[4] = NCI Yeast Anticancer Drug Screen. Data for the rad50 strain (AID 155);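 note: 0% = growth of vehicle-only cultures of the same strain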; details: S. cerevisiae rad50 strain growth inhibition, hits give high values
Outline: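 Yeast carrying a defined DNA repair defect were exposed to test compounds, and growth was compared with vehicle-treated controls to give percent inhibition.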

[5] = NCI Yeast Anticancer Drug Screen. Data for the mec2-1 strain (AID 157); details: S. cerevisiae mec2-1 strain, hits give high values
Outline: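 Strain: mec2-1 (DNA repair/cell cycle alteration). Compound exposure, then growth measured; inhibition expressed relative to vehicle.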

[6] = NCI Yeast Anticancer Drug Screen. Data for the sgs1 mgt1 strain (AID 161);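 note: 0% = growth of cultures given vehicle only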; details: S. cerevisiae sgs1 mgt1 strain, hits give high values
Outline: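 Read-out: growth inhibition vs vehicle controls. Cells: mutant yeast strain deficient in DNA damage repair.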

[7] = NCI Yeast Anticancer Drug Screen. Data for the CLN2oe strain (AID 163);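 note: 0% = growth of vehicle-only control cultures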; details: S. cerevisiae CLN2oe strain, hits give high values
Outline: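 Growth of a genetically modified yeast strain is measured after compound exposure and compared with cultures given vehicle alone.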

[8] = NCI Yeast Anticancer Drug Screen. Data for the cln2 rad14 strain (AID 165);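 note: 0% = growth equal to vehicle treated cultures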; details: S. cerevisiae cln2 rad14 strain, hits give high values
Outline: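 Compounds are applied to the cln2 rad14 yeast strain, and growth is then compared with that of vehicle-treated cultures to give inhibition.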

[9] = NCI Yeast Anticancer Drug Screen. Data for the bub3 strain (AID 167); details: S. cerevisiae bub3 mutant strain, hits give high values
Outline: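 Compounds were applied to a genetically altered yeast strain carrying a cell-cycle control defect. Growth inhibition was scored against vehicle-treated controls.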

[10] = NCI Yeast Anticancer Drug Screen. Data for the wt2 strain (AID 169);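 note: 0% = growth of vehicle-treated yeast cultures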; details: S. cerevisiae wt2 strain growth inhibition, hits give high values
Outline: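 This strain belongs to a panel of yeast strains with defined genetic alterations in DNA damage repair or cell cycle control. Compounds are applied, and growth inhibition is measured against vehicle-treated cultures.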

[11] = NCI Yeast Anticancer Drug Screen. Data for the mlh1 strain (AID 171);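 note: 0% = growth of vehicle-treated control cultures of the same strain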; details: S. cerevisiae mlh1 strain growth inhibition, hits give high values
Outline: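 Growth of the mutant yeast strain after compound exposure, expressed as inhibition relative to vehicle-only controls.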

[12] = NCI Yeast Anticancer Drug Screen. Data for the sgs1 strain (AID 173);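 note: 0% = growth of vehicle-only control cultures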; details: S. cerevisiae sgs1 mutant, hits give high values
Outline: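 Growth of a yeast strain bearing a defined genetic alteration is measured after compound treatment. Inhibition is expressed relative to vehicle-only controls.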

[13] = NCI Yeast Anticancer Drug Screen. Data for the mlh1 rad18 strain (AID 175); details: S. cerevisiae mlh1 rad18 strain growth inhibition, hits give high values
Outline: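 Read-out is yeast growth inhibition, calculated against vehicle-only controls. The compound was applied to a strain engineered with DNA damage repair alterations.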

[14] = NCI Yeast Anticancer Drug Screen. Data for the rad18 strain (AID 177); details: S. cerevisiae rad18 mutant growth inhibition, hits give high values
Outline: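 Growth of the mutant yeast strain after compound exposure, normalised to vehicle-only cultures.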

[15] = NCI Yeast Anticancer Drug Screen. Data for the rad14 strain (AID 159);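 note: 0% = growth of vehicle-treated control cultures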; details: S. cerevisiae rad14 strain growth inhibition, hits give high values
Outline: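 Yeast cells carrying a defined DNA-repair defect were exposed to compounds, and growth inhibition was calculated relative to vehicle-treated control cultures.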

[16] = at 5.0 µM (retest, dose inferred, filed as 0.5)
[17] = at 50.0 µM (retest, dose inferred, filed as 5.0)

Measured: growth inhibition

C#CC1=CC(=O)C(OC)=CC1=O
active: [1]; at 33.0 µM 90% | [1]; at 100.0 µM 98% | [2]; at 33.0 µM 95% | [2]; at 100.0 µM 98% | [3]; at 33.0 µM 99% | [3]; at 100.0 µM 99% | [4]; at 11.0 µM 94% | [4]; at 33.0 µM 98% | [4]; [17] 99% | [4]; at 100.0 µM 98% | [5]; at 11.0 µM 89% | [5]; at 33.0 µM 99% | [5]; [17] 99% | [5]; at 100.0 µM 99% | [6]; [17] 99% | [7]; at 33.0 µM 88% | [7]; at 100.0 µM 99% | [8]; [17] 99% | [9]; at 11.0 µM 88% | [9]; at 33.0 µM 99% | [9]; [17] 99% | [9]; at 100.0 µM 99% | [10]; at 33.0 µM 97% | [10]; at 100.0 µM 99% | [11]; at 11.0 µM 96% | [11]; at 33.0 µM 99% | [11]; at 100.0 µM 99% | [12]; at 11.0 µM 98% | [12]; at 33.0 µM 100% | [12]; at 100.0 µM 99% | [13]; [16] 77% | [13]; [17] 99% | [14]; at 3.7 µM 83% | [14]; at 11.0 µM 96% | [14]; at 33.0 µM 99% | [14]; at 100.0 µM 99%
inactive: [1]; at 1.2 µM -2% | [1]; at 3.7 µM -1% | [1]; at 11.0 µM 23% | [2]; at 1.2 µM 9% | [2]; at 3.7 µM 21% | [2]; at 11.0 µM 43% | [3]; at 1.2 µM 0% | [3]; at 3.7 µM 11% | [3]; at 11.0 µM 48% | [4]; at 1.2 µM 14% | [4]; at 3.7 µM 34% | [4]; [16] 53% | [4]; at 50.0 µM 30.4% | [5]; at 1.2 µM 0% | [5]; at 3.7 µM 14% | [5]; [16] 23% | [5]; at 50.0 µM 62% | [6]; [16] 54% | [6]; at 50.0 µM 32.5% | [7]; at 1.2 µM 2% | [7]; at 3.7 µM 14% | [7]; at 11.0 µM 29% | [8]; [16] 39% | [8]; at 50.0 µM 47.4% | [9]; at 1.2 µM -6% | [9]; at 3.7 µM 0% | [9]; [16] 21% | [9]; at 50.0 µM 65.2% | [10]; at 1.2 µM -6% | [10]; at 3.7 µM 2% | [10]; at 11.0 µM 48% | [11]; at 1.2 µM 3% | [11]; at 3.7 µM 16% | [12]; at 1.2 µM 11% | [12]; at 3.7 µM 34% | [13]; at 50.0 µM 66.2% | [14]; at 1.2 µM 40%

CNC(=O)OCc1c(COC(=O)NC)c(C)n(-c2ccc(Cl)c(Cl)c2)c1C
inactive: [1]; at 1.2 µM -51% | [1]; at 3.7 µM -53% | [1]; at 11.0 µM -54% | [2]; at 1.2 µM -23% | [2]; at 3.7 µM -19% | [2]; at 11.0 µM -25% | [2]; at 33.0 µM -18% | [2]; at 100.0 µM 65% | [3]; at 1.2 µM -35% | [3]; at 3.7 µM -40% | [3]; at 11.0 µM -14% | [5]; at 1.2 µM -27% | [5]; at 3.7 µM -22% | [5]; [16] 23% | [5]; at 11.0 µM -26% | [15]; at 1.2 µM -38% | [15]; at 3.7 µM -16% | [15]; at 11.0 µM 25% | [6]; [16] 5% | [6]; [17] 23% | [7]; at 1.2 µM -30% | [7]; at 3.7 µM -4% | [7]; at 11.0 µM -1% | [7]; at 33.0 µM 46% | [8]; [16] 7% | [8]; [17] -10% | [9]; at 1.2 µM -31% | [9]; at 3.7 µM -36% | [9]; [16] 8% | [9]; at 11.0 µM -21% | [9]; [17] 9% | [10]; at 1.2 µM -48% | [10]; at 3.7 µM -37% | [10]; at 11.0 µM -58% | [11]; at 1.2 µM -26% | [11]; at 3.7 µM -10% | [11]; at 11.0 µM 10% | [12]; at 1.2 µM 3% | [12]; at 3.7 µM -4% | [12]; at 11.0 µM 1% | [13]; [16] 39% | [14]; at 1.2 µM -32% | [14]; at 3.7 µM -33% | [14]; at 11.0 µM 1%
active: [1]; at 33.0 µM 97% | [1]; at 100.0 µM 99% | [3]; at 33.0 µM 98% | [3]; at 100.0 µM 99% | [5]; at 33.0 µM 98% | [5]; [17] 98% | [5]; at 50.0 µM 90.8% | [5]; at 100.0 µM 99% | [15]; at 33.0 µM 98% | [15]; at 100.0 µM 98% | [6]; at 50.0 µM 89.5% | [7]; at 100.0 µM 94% | [8]; at 50.0 µM 84.5% | [9]; at 33.0 µM 97% | [9]; at 50.0 µM 87% | [9]; at 100.0 µM 98% | [10]; at 33.0 µM 91% | [10]; at 100.0 µM 97% | [11]; at 33.0 µM 97% | [11]; at 100.0 µM 97% | [12]; at 33.0 µM 97% | [12]; at 100.0 µM 98% | [13]; [17] 98% | [13]; at 50.0 µM 92.3% | [14]; at 33.0 µM 97% | [14]; at 100.0 µM 98%
